Assay [1] is described as follows: qHTS assay to identify small molecule antagonists of the thyroid receptor (TR) signaling pathway (AID 743065). Note: nearly all actives have a fitted effect of over 55% in size. Note: potency is the fitted concentration of half-maximal effect. An outline of the steps:
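GH3.TRE-Luc rat pituitary cells (two TREs driving luciferase) were dosed with compound, then stimulated with 1 nM T3 (final) for 23.5 h at 37 C. ONE-Glo luminescence was the read-out, with CellTiter-Fluor fluorescence as the cytotoxicity counter-screen.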

Assay [2] relates to thyroid hormone receptor (rat, GH3 cells). Put plainly: qHTS assay to identify small molecule agonists of the thyroid receptor (TR) signaling pathway (AID 743066; calls by dose curve). A general note: Quantitative high-throughput screening tests each substance at several concentrations.
Assay [3] concerns the target Estrogen receptor (Homo sapiens) (UniProt P03372). The assay is described as follows: qHTS assay to identify small molecule antagonists of the estrogen receptor alpha (ER-alpha) signaling pathway (AID 743069; active = well fitted curve in the direction sought with a large enough effect in the signal ratio in the repeat runs, not every such curve was filed as active; the % refers to the signal ratio; note: potency is the fitted concentration of half-maximal effect). In outline:
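In this cell-based reporter format, GripTite HEK293 cells harbouring ER-alpha-UAS-bla were grown overnight with 2% charcoal-stripped FBS, dosed with DMSO-dissolved compounds, then challenged with 17beta-estradiol. After 18 hr at 37C, beta-lactamase activity was detected by FRET fluorescence.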

Assay [4] has the same target. Put plainly: qHTS assay to identify small molecule agonists of the estrogen receptor alpha (ER-alpha) signaling pathway (AID 743075; calls by dose curve).
Assay [5] has the same target. Put plainly: qHTS assay to identify small molecule agonists of the estrogen receptor alpha (ER-alpha) signaling pathway using the BG1 cell line (AID 743079). Note: nearly all actives have a fitted effect of over 20% in size. Note: potency is the fitted concentration of half-maximal effect.
Assay [6] in a line: qHTS assay to identify small molecule antagonists of the estrogen receptor alpha (ER-alpha) signaling pathway using the BG1 cell line - cell viability counter screen (AID 743081).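 Note: compound given together with 17beta-estradiol as the ER stimulus; series mostly up to about 70 µM; nearly all actives have a fitted effect of over 45% in size.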
In assay [7] the target is Aromatase (Homo sapiens) (UniProt P11511). Put plainly: qHTS assay to identify aromatase inhibitors (AID 743083). Note: series mostly up to about 70 µM; nearly all actives have a fitted effect of over 55% in size.
Assay [8] in a line: qHTS assay to identify aromatase inhibitors - cell viability counter screen (AID 743084).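 Note: cells stimulated with testosterone during compound exposure; nearly all actives have a fitted effect of over 55% in size.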
In assay [9] the target is Aryl hydrocarbon receptor (Homo sapiens) (UniProt P35869). Put plainly: qHTS assay to identify small molecule that activate the aryl hydrocarbon receptor (AhR) signaling pathway (AID 743085).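 For activation: HG2L7.5c1 human HepG2 liver cells with stably integrated DRE-driven firefly reporter; series mostly up to about 70 µM.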 Note: nearly all actives have a fitted effect of over 15% in size. Note: potency is the fitted concentration of half-maximal effect. In outline: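 A multiplexed format paired cell viability (CellTiter-Fluor fluorescence) with AhR-dependent luciferase output (ONE-Glo luminescence) in the same wells of HepG2 DRE-luc cells after 24 h compound exposure at 37C.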

A short description of assay [10]: qHTS assay to identify small molecule that activate the aryl hydrocarbon receptor (AhR) signaling pathway - cell viability counter screen (AID 743086).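 Note: HepG2 liver cells carrying the AhR DRE luciferase reporter; series mostly up to about 70 µM; nearly all actives have a fitted effect of over 45% in size.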 An outline of the steps: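 HepG2-AhR-luc (HG2L7.5c1) cells, 4000/well, treated 24 h at 37 C with compound; viability measured as CellTiter-Fluor fluorescence after 30 min in the same wells as the luciferase read.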

Assay [11] in a line: qHTS assay to identify small molecule antagonists of the peroxisome proliferator-activated receptor gamma (PPARg) signaling pathway - cell viability counter screen (AID 743194). Note: nearly all actives have a fitted effect of over 55% in size. In outline:
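Cytotoxicity counter screen in PPARg-bla HEK293H cells, same wells as reporter assay. Compounds plus 50 nM rosiglitazone (final) for 17 h at 37 C, then viability read by CellTiter-Glo luminescence.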

Assay [12] in a line: qHTS assay for small molecule agonists of the antioxidant response element (ARE) signaling pathway - cell viability counter screen (AID 743203; calls by dose curve; note: nearly all actives have a fitted effect of over 55% in size). An outline of the steps:
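Luminescence read-out (CellTiter-Glo, 30 min at room temperature) measured cell viability in the same wells as the ARE beta-lactamase reporter. HepG2 ARE-bla cells were treated with compounds for 16 hrs at 37C/5% CO2.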

Assay [13] in a line: qHTS assay for small molecule activators of the heat shock response signaling pathway - cell viability counter screen (AID 743209). Note: nearly all actives have a fitted effect of over 50% in size. An outline of the steps:
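HSE-bla HeLa; 1500 cells/well; overnight 37 C, 5% CO2; compound 5 h 37 C; LiveBLAzer B/G substrate 2.5 h RT; CellTiter-Glo 30 min RT; luminescence.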

A short description of assay [14]: qHTS assay for small molecule activators of the heat shock response signaling pathway (AID 743210; active = well fitted activation curve with a large enough effect in the signal ratio in the repeat runs, with a control signal flat, not every such curve was filed as active; the % refers to the signal ratio;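 note: HeLa cells with beta-lactamase reporter driven by heat shock elements; series mostly up to about 63 µM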). In outline: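 Following overnight attachment, HSE-bla HeLa cells received test compounds for 5 h at 37 C; beta-lactamase activity was then detected via FRET substrate fluorescence.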
The nature of assay [15]: qHTS assay to identify small molecule agonists of the peroxisome proliferator-activated receptor delta (PPARd) signaling pathway - cell viability counter screen (AID 743211). Note: nearly all actives have a fitted effect of over 55% in size. An outline of the steps: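 Tox21 library compounds, delivered in DMSO, were incubated 17 h with PPARd-bla HEK293H cells; cytotoxicity was taken from CellTiter-Glo luminescence read 30 min after reagent addition.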

The nature of assay [16]: qHTS assay to identify small molecule antagonists of the estrogen receptor alpha (ER-alpha) signaling pathway - cell viability counter screen (AID 743074; calls by dose curve; note: nearly all actives have a fitted effect of over 45% in size).
The nature of assay [17]: qHTS assay to identify small molecule antagonists of the estrogen receptor alpha (ER-alpha) signaling pathway using the BG1 cell line (AID 743080; calls by dose curve; note: series mostly up to about 70 µM; nearly all actives have a fitted effect of over 25% in size). In outline: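 Antagonist mode: compounds in DMSO were pinned onto BG1-Luc-4E2 cells alongside 17beta-estradiol agonist, incubated 21.5 h, and ERE-driven luciferase measured with ONE-Glo. Cytotoxicity was multiplexed using CellTiter-Fluor fluorescence.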

For assay [18], the target named is Peroxisome proliferator-activated receptor gamma (Homo sapiens) (UniProt P37231). Put plainly: qHTS assay to identify small molecule agonists of the peroxisome proliferator-activated receptor gamma (PPARg) signaling pathway (AID 743094; active = well fitted activation curve with a large enough effect in the signal ratio in the repeat runs, not every such curve was filed as active; the % refers to the signal ratio). In outline: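 HEK293H PPARg-bla cells, 5 h settle at 37C/5% CO2; compound (DMSO) 17 h, 37C; B/G FRET substrate 1 h RT; fluorescence intensity read-out. qHTS format.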

For assay [19] the target is unchanged. The assay is described as follows: qHTS assay to identify small molecule antagonists of the peroxisome proliferator-activated receptor gamma (PPARg) signaling pathway (AID 743191; calls by dose curve; note: series mostly up to about 63 µM; nearly all actives have a fitted effect of over 30% in size). An outline of the steps:
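GeneBLAzer PPARg UAS-bla HEK293H cells, 5 h post-plating, exposed to compounds 17 h at 37C. LiveBLAzer B/G FRET substrate added for 1 h at room temperature; beta-lactamase reporter read by fluorescence intensity.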

Assay [20] is described as follows: qHTS assay for small molecule agonists of the antioxidant response element (ARE) signaling pathway (AID 743202; active = well fitted activation curve with a large enough effect in the signal ratio in the repeat runs, not every such curve was filed as active; the % refers to the signal ratio; note: potency is the fitted concentration of half-maximal effect). An outline of the steps: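 HepG2 ARE-bla cells; 16 h treatment at 37 C; FRET-based beta-lactamase fluorescence read after 2 h substrate incubation at room temperature.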

Structures are written as SMILES. “And” between values parts separate entries of the source, which are not always exact repeats. Equal entries are not always repeated. Inconclusive results are not listed. Unmarked numbers belong to inactive results. The source made the active and inactive calls. Unless noted, calls come from the whole dose curve; as a rule, active = well fitted curve in the direction sought with a large enough effect in the repeat runs; inconclusive = weak or mixed curves; inactive = no such curve, though single readings can be large; an effect the other way counts as inactive or inconclusive.

Chain of Peroxisome proliferator-activated receptor gamma (Homo sapiens) (P37231 whole entry, looked up): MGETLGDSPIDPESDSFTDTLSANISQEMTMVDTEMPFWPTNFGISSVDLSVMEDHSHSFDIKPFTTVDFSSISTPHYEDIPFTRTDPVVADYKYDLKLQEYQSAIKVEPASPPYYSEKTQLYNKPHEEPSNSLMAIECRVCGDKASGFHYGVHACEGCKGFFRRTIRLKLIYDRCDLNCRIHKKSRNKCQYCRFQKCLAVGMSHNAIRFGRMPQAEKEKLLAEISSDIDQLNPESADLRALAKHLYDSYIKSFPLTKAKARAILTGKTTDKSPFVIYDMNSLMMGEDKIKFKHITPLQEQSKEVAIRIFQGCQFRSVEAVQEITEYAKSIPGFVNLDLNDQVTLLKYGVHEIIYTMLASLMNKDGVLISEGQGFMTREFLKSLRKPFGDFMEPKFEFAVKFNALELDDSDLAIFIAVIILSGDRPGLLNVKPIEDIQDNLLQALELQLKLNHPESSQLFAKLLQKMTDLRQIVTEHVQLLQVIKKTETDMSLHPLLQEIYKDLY
Chain of Aryl hydrocarbon receptor (Homo sapiens) (P35869 whole entry, looked up): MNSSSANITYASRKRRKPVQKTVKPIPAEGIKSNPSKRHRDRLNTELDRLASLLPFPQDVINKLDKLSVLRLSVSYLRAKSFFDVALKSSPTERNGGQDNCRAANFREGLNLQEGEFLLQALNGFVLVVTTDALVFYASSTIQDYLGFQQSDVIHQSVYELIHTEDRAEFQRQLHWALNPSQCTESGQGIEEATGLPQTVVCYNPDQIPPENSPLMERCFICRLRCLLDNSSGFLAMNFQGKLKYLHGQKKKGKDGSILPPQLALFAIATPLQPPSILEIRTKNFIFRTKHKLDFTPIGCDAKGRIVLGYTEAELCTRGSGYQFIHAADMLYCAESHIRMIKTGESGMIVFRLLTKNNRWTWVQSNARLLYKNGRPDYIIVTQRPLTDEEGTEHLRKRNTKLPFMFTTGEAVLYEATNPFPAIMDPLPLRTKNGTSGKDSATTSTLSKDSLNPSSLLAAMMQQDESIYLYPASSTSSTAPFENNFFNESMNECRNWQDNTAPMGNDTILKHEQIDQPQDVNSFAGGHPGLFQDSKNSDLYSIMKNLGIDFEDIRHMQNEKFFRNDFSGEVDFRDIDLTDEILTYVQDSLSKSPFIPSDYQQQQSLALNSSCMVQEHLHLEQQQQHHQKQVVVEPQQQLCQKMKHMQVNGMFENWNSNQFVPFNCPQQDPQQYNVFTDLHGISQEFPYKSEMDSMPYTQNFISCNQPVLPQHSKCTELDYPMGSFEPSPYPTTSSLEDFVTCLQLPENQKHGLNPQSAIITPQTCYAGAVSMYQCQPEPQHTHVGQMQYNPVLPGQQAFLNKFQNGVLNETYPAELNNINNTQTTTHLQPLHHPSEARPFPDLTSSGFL
Chain of Aromatase (Homo sapiens) (P11511 whole entry, looked up): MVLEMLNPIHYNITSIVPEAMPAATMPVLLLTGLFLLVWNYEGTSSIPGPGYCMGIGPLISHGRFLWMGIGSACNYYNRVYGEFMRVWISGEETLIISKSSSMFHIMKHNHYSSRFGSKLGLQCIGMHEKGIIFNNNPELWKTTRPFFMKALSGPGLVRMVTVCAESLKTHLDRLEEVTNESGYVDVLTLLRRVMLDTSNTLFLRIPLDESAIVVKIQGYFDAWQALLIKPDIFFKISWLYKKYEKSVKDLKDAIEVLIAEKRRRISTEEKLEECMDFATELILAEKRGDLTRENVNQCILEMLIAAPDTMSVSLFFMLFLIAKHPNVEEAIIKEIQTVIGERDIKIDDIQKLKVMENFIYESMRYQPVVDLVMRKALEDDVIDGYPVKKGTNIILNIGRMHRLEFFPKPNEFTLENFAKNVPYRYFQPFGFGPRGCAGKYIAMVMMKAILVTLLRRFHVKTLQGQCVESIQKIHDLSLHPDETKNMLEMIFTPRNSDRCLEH
Chain of Estrogen receptor (Homo sapiens) (P03372 whole entry, looked up): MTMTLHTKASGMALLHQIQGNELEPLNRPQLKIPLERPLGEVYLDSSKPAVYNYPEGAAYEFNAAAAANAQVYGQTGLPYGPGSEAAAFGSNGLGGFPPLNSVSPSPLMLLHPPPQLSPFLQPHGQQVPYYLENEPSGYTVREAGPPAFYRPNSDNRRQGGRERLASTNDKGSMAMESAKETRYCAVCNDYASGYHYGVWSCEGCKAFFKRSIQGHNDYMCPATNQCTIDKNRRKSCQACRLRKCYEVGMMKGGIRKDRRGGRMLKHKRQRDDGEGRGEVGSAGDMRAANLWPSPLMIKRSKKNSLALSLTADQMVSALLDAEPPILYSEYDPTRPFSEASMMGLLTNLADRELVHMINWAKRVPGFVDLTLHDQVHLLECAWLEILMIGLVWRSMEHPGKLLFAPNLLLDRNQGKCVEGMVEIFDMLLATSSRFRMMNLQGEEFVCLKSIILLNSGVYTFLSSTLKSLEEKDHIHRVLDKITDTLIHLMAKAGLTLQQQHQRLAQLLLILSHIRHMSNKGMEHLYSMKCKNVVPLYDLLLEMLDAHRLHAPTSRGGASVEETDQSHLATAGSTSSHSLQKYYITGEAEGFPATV

With `Nc1ccn([C@@H]2O[C@H](CO)[C@@H](O)C2(F)F)c(=O)n1`, the figures for the Potency in assay [1] and in assay [3] were 0.0422 µM (active) and 4.77 µM [inhibitor] (active), respectively. The molecule was classed as inactive in [2], in assay [6], in assay [7], in assay [11], in assay [12] and in [13]. Moreover, the outcome in assay [14] and in assay [15] was inactive. The Potency result in assay [4], in [5], in assay [8], in assay [9] and in [10] was “inactive” in each case.
As to `CCOC(=O)c1cnc2c(cnn2CC)c1NN=C(C)C`, the Potency entry in assay [1], in [16], in assay [4], in assay [5], in [17] and in [8] was “inactive” throughout. The Potency result in [10], in assay [18], in assay [19] and in assay [20] was “inactive” each time. Also, the call in assay [2], in [6], in [7], in [11], in assay [12] and in assay [13] was inactive. Further, the molecule was classed as inactive in assay [14] and in assay [15]. Besides, the Potency in assay [9] is 29.8 µM (active).
For `CCC(C(=O)NC(=O)NC(C)=O)c1ccccc1` (configuration not stated), the Potency entry in assay [1], in assay [3], in [16], in assay [4], in assay [5] and in assay [17] was “inactive” each time. The Potency entry in [8], in [9], in [10], in assay [18], in assay [19] and in assay [20] was “inactive” each time. Also, the molecule was classed as inactive in assay [2], in assay [7], in assay [11], in [12], in assay [13] and in assay [15].
`C1CCC2(CCCCO2)OC1`: the Potency result in [1], in [3], in assay [16], in assay [4], in assay [5] and in [17] was “inactive” throughout. The Potency entry in assay [8], in [9], in assay [10], in assay [19] and in [20] was “inactive” throughout. Moreover, the molecule was classed as inactive in [2], in assay [6], in assay [7], in assay [11], in assay [13] and in [14]. In addition, the molecule was called inactive in assay [15].
Take `C=CCCCCCCCCC(=O)OCC`: the Potency result in [1], in assay [3], in [4], in assay [5], in [17] and in assay [8] was “inactive” in each case. Besides, the Potency entry in assay [10] was “inactive”. Further, the molecule was called inactive in assay [2], in assay [6], in assay [7], in assay [11], in assay [12] and in assay [13]. Besides, the call in assay [14] and in assay [15] was inactive.
In the case of `CC(CC=O)CC(C)(C)C` (configuration not stated), the Potency entry in assay [1], in [3], in assay [4], in [5], in [17] and in assay [8] was “inactive” each time. For the same molecule, the Potency result in assay [9], in assay [10], in [18] and in [19] was “inactive” each time. For the same molecule, the molecule was called inactive in assay [2], in [6], in [7], in [11], in assay [12] and in [13]. Also, the result in [14] and in [15] was inactive.
Regarding `CN1CC(=O)N/C1=N/C(=O)Nc1cccc(Cl)c1`, the Potency result in assay [1], in [3], in assay [16], in assay [4], in [8] and in [10] was “inactive” throughout. Besides, the Potency result in assay [18] and in assay [19] was “inactive” each time. Further, the outcome in assay [2], in assay [6], in assay [7], in [11], in assay [13] and in [14] was inactive. In assay [15], the call was inactive. Moreover, the Potency is 29.8 µM (active) and 5.31 µM (active) in assay [5]; 26.6 µM (active) and 1.68 µM (active) in [9].
Turning to `Cc1cccc(C)c1NC(=O)CC12CCCN1CCC2`, the Potency result in assay [1], in assay [3], in assay [16], in [4], in [5] and in [17] was “inactive” in each case. Besides, the Potency result in assay [8], in assay [9] and in assay [10] was “inactive” in each case. The result in [2], in assay [6], in [7], in assay [11], in assay [13] and in assay [14] was inactive. Moreover, the molecule was called inactive in assay [15].
Turning to `COc1ccnc(CS(=O)c2nc3cc(OC(F)F)ccc3[nH]2)c1OC` (configuration not stated), the Potency entry in assay [1], in [16], in assay [4], in [5], in assay [17] and in assay [8] was “inactive” throughout. The Potency entry in assay [10] was “inactive”. Moreover, the molecule was called inactive in [2], in [6], in [7], in [11], in assay [12] and in assay [13]. The call in assay [14] and in assay [15] was inactive. Moreover, the Potency in assay [9] is 3.35 µM (active); in [20], 27.5 µM (active).
As to `O=C(O)Cc1csc(-c2ccc(Cl)cc2)n1`, the Potency result in [1], in [3], in assay [16], in assay [4], in [5] and in assay [17] was “inactive” throughout. For the same molecule, the Potency result in assay [8], in assay [9], in [10], in assay [19] and in [20] was “inactive” each time. The molecule was called inactive in [2], in [6], in assay [7], in assay [11], in assay [12] and in assay [13]. The result in assay [14] and in assay [15] was inactive.
Take `C[C@H]1C[C@H]2[C@@H]3CCC4=CC(=O)C=C[C@]4(C)[C@H]3C(=O)C[C@]2(C)[C@@]1(O)C(=O)CO`: the Potency result in assay [1], in assay [3], in assay [4], in assay [5], in assay [17] and in assay [8] was “inactive” throughout. Further, the Potency result in assay [9], in [10], in assay [19] and in assay [20] was “inactive” throughout. The call in [2], in assay [6], in [7], in assay [11], in assay [12] and in [13] was inactive. Also, the result in assay [14] and in assay [15] was inactive.
Turning to `O=C(O)c1cn(C2CC2)c2cc(N3CCNCC3)c(F)cc2c1=O`, the Potency entry in [1], in assay [3], in assay [16], in assay [4], in assay [5] and in [17] was “inactive” in each case. The Potency result in assay [8], in [10], in [18] and in [19] was “inactive” throughout. Besides, the molecule was called inactive in [2], in assay [6], in [11], in assay [13], in [14] and in assay [15].
Take `CC1CCC(CO)CC1` (configuration not stated): the Potency result in [1], in assay [16], in assay [4], in assay [5], in assay [17] and in assay [8] was “inactive” throughout. For the same molecule, the Potency entry in assay [9] and in [10] was “inactive” in each case. Also, the molecule was called inactive in assay [2], in [6], in [7], in assay [11], in [12] and in assay [13]. The call in [14] and in assay [15] was inactive.

The values are drawn from PubChem BioAssay (Tox21).
